The text below walks through data of PubChem BioAssay (Tox21).

Inconclusive results are not listed. A number with no mark means an inactive call. Calls of active or inactive are those of the source. Unless noted, calls come from the whole dose curve; as a rule, active = well fitted curve in the direction sought with a large enough effect in the repeat runs; inconclusive = weak or mixed curves; inactive = no such curve, though single readings can be large; an effect the other way counts as inactive or inconclusive.

A short description of test [1]: qHTS assay to identify aromatase inhibitors - cell viability counter screen (AID 743084;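 note: cells stimulated with testosterone during compound exposure; nearly all actives have a fitted effect of over 55% in size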; note: potency is the fitted concentration of half-maximal effect). (In general: qHTS replaces the single test concentration by a dilution series.)
Test [2] concerns the target Aryl hydrocarbon receptor (Homo sapiens) (UniProt P35869). Briefly: qHTS assay to identify small molecule that activate the aryl hydrocarbon receptor (AhR) signaling pathway (AID 743085).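 For activation: HG2L7.5c1 human HepG2 liver cells with stably integrated DRE-driven firefly reporter; series mostly up to about 70 µM.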 Note: nearly all actives have a fitted effect of over 15% in size. Note: potency is the fitted concentration of half-maximal effect. In outline: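 Luminescence (ONE-Glo) from a dioxin-responsive-element luciferase reporter in HG2L7.5c1 HepG2 cells after 24 hr compound exposure at 37C; viability measured by CellTiter-Fluor fluorescence beforehand.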

Test [3] in a line: qHTS assay to identify small molecule that activate the aryl hydrocarbon receptor (AhR) signaling pathway - cell viability counter screen (AID 743086).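 For viability change, negative = cytotoxic: HepG2 liver cells carrying the AhR DRE luciferase reporter; series mostly up to about 70 µM.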 Note: nearly all actives have a fitted effect of over 45% in size. Note: potency is the fitted concentration of half-maximal effect. In short, it runs like this:
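HepG2-AhR-luc (HG2L7.5c1) cells, 4000/well, were preincubated 5 h at 37C, exposed to compound in qHTS format for 24 hr at 37C, then given CellTiter-Fluor for 30 min; viability was read as fluorescence in the reporter wells.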

For test [4], the target named is Peroxisome proliferator-activated receptor gamma (Homo sapiens) (UniProt P37231). As to the kind of experiment: qHTS assay to identify small molecule agonists of the peroxisome proliferator-activated receptor gamma (PPARg) signaling pathway (AID 743094; active = well fitted activation curve with a large enough effect in the signal ratio in the repeat runs, not every such curve was filed as active; the % refers to the signal ratio). In outline:
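Agonism was assessed in a beta-lactamase reporter system, HEK293H cells with a stably integrated UAS-bla construct under PPARg control; the 17 h treatment at 37C preceded a 1 h room-temperature FRET substrate read.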

For test [5] the target is unchanged. Briefly: qHTS assay to identify small molecule antagonists of the peroxisome proliferator-activated receptor gamma (PPARg) signaling pathway (AID 743191; calls by dose curve; note: nearly all actives have a fitted effect of over 30% in size; note: potency is the fitted concentration of half-maximal effect; for ratio activity, negative = inhibition: series mostly up to about 63 µM). In outline:
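GeneBLAzer PPARg UAS-bla HEK293H cells carrying a UAS-driven beta-lactamase reporter were plated at 3000 cells/well, preincubated 5 h at 37C, then given compound for 17 h at 37C; LiveBLAzer B/G FRET substrate was read after 1 h at room temperature.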

Test [6] is described as follows: qHTS assay to identify small molecule antagonists of the peroxisome proliferator-activated receptor gamma (PPARg) signaling pathway - cell viability counter screen (AID 743194). Note: nearly all actives have a fitted effect of over 55% in size. In outline: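 PPARg-UAS-bla HEK293H cells were plated, rested 5 h at 37 C, then treated with compounds plus rosiglitazone (50 nM final) for 17 h at 37 C; viability was then read by CellTiter-Glo luminescence after 30 min at room temperature.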

A short description of test [7]: qHTS assay for small molecule agonists of the antioxidant response element (ARE) signaling pathway (AID 743202; active = well fitted activation curve with a large enough effect in the signal ratio in the repeat runs, not every such curve was filed as active; the % refers to the signal ratio). In short, it runs like this:
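Steps: seed ARE-bla HepG2 cells (2,000/well); incubate 5 h at 37 C; add compounds by pin tool; incubate 16 h at 37 C; add FRET substrate; read fluorescence after 2 h at RT.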

Test [8] can be described thus: qHTS assay for small molecule activators of the heat shock response signaling pathway - cell viability counter screen (AID 743209). Note: nearly all actives have a fitted effect of over 50% in size. In outline: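 Compounds dissolved in DMSO were added to overnight-plated HSE-bla HeLa cells and left 5 h at 37 C. Cell viability was quantified by luminescence using CellTiter-Glo.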
Test [9] can be described thus: qHTS assay for small molecule activators of the heat shock response signaling pathway (AID 743210; active = well fitted activation curve with a large enough effect in the signal ratio in the repeat runs, with a control signal flat, not every such curve was filed as active; the % refers to the signal ratio;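 note: HeLa cells with beta-lactamase reporter driven by heat shock elements; series mostly up to about 63 µM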). In short, it runs like this:
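Activation of heat shock element-controlled beta-lactamase expression is measured in HeLa cells by LiveBLAzer FRET fluorescence, with compound exposure lasting 5 h at 37 C and substrate loading 2.5 h at room temperature.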

Test [10] can be described thus: qHTS assay for small molecule agonists of the antioxidant response element (ARE) signaling pathway - cell viability counter screen (AID 743203; calls by dose curve; note: nearly all actives have a fitted effect of over 55% in size). In short, it runs like this: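 ATP content via CellTiter-Glo luminescence served as the viability measure. Cells: ARE-bla HepG2, 2,000 per well. Exposure: 16 hrs, 37C/5% CO2.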
% is set by controls: 0 for no effect and ±100 for the full control effect.

Aryl hydrocarbon receptor (Homo sapiens), sequence (P35869 whole entry, looked up): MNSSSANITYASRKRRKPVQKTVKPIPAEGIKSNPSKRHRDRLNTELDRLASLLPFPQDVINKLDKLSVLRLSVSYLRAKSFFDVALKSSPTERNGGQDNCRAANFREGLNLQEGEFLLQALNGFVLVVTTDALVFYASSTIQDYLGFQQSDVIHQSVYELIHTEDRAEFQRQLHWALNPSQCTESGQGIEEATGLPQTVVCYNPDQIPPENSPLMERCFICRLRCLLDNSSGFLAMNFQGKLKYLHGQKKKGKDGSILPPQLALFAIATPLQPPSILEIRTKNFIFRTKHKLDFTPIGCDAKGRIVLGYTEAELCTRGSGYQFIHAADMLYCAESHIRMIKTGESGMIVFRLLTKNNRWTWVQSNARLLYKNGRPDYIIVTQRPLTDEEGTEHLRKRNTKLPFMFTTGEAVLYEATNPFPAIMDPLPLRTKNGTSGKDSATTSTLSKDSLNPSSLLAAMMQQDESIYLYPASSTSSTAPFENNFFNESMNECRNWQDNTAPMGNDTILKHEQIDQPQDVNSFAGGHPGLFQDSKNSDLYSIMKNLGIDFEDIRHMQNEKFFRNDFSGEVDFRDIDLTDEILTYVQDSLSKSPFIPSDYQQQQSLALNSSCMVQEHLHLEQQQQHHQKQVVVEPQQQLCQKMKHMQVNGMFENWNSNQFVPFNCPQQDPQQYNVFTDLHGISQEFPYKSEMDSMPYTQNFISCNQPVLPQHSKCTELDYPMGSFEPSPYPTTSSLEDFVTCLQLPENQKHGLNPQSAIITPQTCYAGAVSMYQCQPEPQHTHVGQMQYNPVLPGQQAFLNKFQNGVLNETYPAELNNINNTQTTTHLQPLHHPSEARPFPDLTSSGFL
Peroxisome proliferator-activated receptor gamma (Homo sapiens), sequence (P37231 whole entry, looked up): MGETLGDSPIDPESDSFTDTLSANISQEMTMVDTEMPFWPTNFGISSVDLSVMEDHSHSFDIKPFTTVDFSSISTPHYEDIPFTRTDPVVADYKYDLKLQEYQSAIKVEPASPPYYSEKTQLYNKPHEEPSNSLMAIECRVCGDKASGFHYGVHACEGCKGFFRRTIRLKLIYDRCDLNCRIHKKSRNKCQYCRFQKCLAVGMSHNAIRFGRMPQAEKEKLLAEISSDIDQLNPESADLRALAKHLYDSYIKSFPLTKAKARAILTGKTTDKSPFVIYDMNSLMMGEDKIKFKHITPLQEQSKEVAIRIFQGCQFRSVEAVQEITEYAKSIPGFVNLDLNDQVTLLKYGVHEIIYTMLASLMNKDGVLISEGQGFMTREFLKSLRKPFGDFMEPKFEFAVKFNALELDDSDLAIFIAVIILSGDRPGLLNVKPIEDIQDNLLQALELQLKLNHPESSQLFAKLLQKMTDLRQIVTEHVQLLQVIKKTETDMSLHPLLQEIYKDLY

In the case of `CCCCCCCC/C=C\CCCCCCCC(=O)OC`, the Potency result in test [1], in test [2], in [3], in test [4], in test [5] and in [6] was “inactive” in each case. Moreover, the Potency entry in [7], in test [8] and in [9] was “inactive” in each case.
Take `C1COCO1`: the Potency entry in [1], in test [2], in test [3], in test [4], in test [5] and in test [7] was “inactive” in each case. Further, in test [10], the Potency result was “inactive”.
For the compound `c1ccc(COCc2ccccc2)cc1`, the Potency entry in test [1], in test [2], in [3], in test [4], in test [5] and in test [6] was “inactive” in each case. Also, the Potency entry in test [7], in [10], in test [8] and in test [9] was “inactive” in each case.
As to `OC(CCCN1CCCCC1)(c1ccccc1)c1ccccc1`, the Potency result in test [1], in test [2], in test [3], in [4], in [5] and in test [6] was “inactive” throughout. Also, the Potency result in test [7], in test [10], in [8] and in [9] was “inactive” each time.
On to `COC(=O)CC(=O)C(C)(C)C`, for which the Potency result in [1], in [2], in [3], in test [4], in test [5] and in [9] was “inactive” in each case.
For the compound `CCCCCCCCCCCCCCC[C@H](O)[C@@H](N)CO`, the Potency result in [1], in test [2], in test [3], in test [4], in test [5] and in [6] was “inactive” throughout. For the same compound, the Potency entry in test [9] was “inactive”.
With `CCCCCCCCSCCO`, the Potency entry in test [1], in [2], in [3], in test [4], in [5] and in [6] was “inactive” each time. Besides, the Potency result in [7] and in test [8] was “inactive” throughout.
Consider `CC1(C)C2=CCCC(C)(C)[C@]23CC[C@H]1C3`, for which the Potency result in [1], in [2], in test [3], in test [4], in test [5] and in [6] was “inactive” in each case. The Potency entry in test [10], in [8] and in test [9] was “inactive” each time.
Regarding `CC1=C(C=O)C(C)(C)CCC1`, the Potency result in [1], in test [2], in test [3], in test [4], in test [5] and in [6] was “inactive” in each case. For the same compound, the Potency result in [10], in test [8] and in test [9] was “inactive” each time.
With `CCCCCCCCCOC(C)=O`, the Potency entry in test [1], in [2], in test [3], in [4], in test [5] and in test [7] was “inactive” in each case. Further, the Potency result in [8] and in test [9] was “inactive” each time.
In the case of `[O]=[Bi]`, the results for the activity change, negative = cytotoxicity in test [1], in test [6] and in test [8] were -5.72% [at 8.47 µM], -1.71% [at 5.95 µM] and 0.948% [at 5.95 µM], respectively. For the same compound, the activation in test [2] is -0.231% [at 8.47 µM]; in test [4], -4.02% [at 7.08 µM]; in [7] it was -9.19% [at 8.36 µM]. For the same compound, the viability change, negative = cytotoxic in [3] is -5.07% [at 8.47 µM]. Besides, the ratio activity, negative = inhibition in [5] was 6.53% [at 5.95 µM].
`CCOC(=O)OCC`: the Potency entry in [1], in test [2], in test [3], in test [4], in [5] and in test [6] was “inactive” in each case. Further, the Potency entry in test [7], in test [10], in test [8] and in test [9] was “inactive” throughout.
For the compound `CC1CC(O)CC(C)(C)C1` (configuration not stated), the Potency result in test [1], in [2], in [3], in [4], in [5] and in [6] was “inactive” throughout. Moreover, the Potency result in test [10] and in test [8] was “inactive” each time.
`Cc1occc1C(=O)Nc1ccc(C(=O)N2CCC(F)(F)/C(=C\C(=O)N3CCC(N4CCCCC4)CC3)c3ccccc32)cc1`: the Potency result in test [1], in [2], in test [3], in test [4], in test [5] and in test [6] was “inactive” in each case. Further, the Potency result in test [10] and in test [8] was “inactive” each time.
Turning to `CCCCCCCCCCCC[N+](C)(C)CCCS(=O)(=O)[O-]`, the Potency result in test [1], in [2], in test [3], in test [4], in [5] and in [6] was “inactive” each time. For the same compound, the Potency entry in test [7], in test [10], in [8] and in [9] was “inactive” each time.
With `CO/N=C1\CN(c2nc3c(cc2F)c(=O)c(C(=O)O)cn3C2CC2)CC1CN` (configuration not stated), the Potency result in [1], in [2], in [3], in test [4], in test [6] and in test [10] was “inactive” in each case. Also, the Potency entry in test [8] and in [9] was “inactive” throughout.
Take `CCc1nn(CCCN2CCN(c3cccc(Cl)c3)CC2)c(=O)n1CCOc1ccccc1`: the Potency is 29.8 µM (active) in [1] and 23.7 µM (active) in test [3]. Also, the Potency result in test [2], in test [4], in [6], in test [8] and in test [9] was “inactive” each time.
For `CC(=O)OCC(=O)[C@H]1CC[C@H]2[C@@H]3CCC4=CC(=O)CC[C@]4(C)[C@H]3CC[C@]12C`, the Potency entry in [1], in test [2], in [3], in test [4], in [6] and in test [10] was “inactive” in each case. Besides, the Potency result in test [8] and in test [9] was “inactive” in each case.
Regarding `CO[Si](C)(OC)OC`, the Potency entry in test [1], in test [2], in test [3], in [4], in test [6] and in test [7] was “inactive” throughout. The Potency result in test [10] and in test [9] was “inactive” each time.
Turning to `NCC1CCCC(CN)C1` (configuration not stated), the Potency result in test [1], in test [2], in test [3], in [4], in test [6] and in test [7] was “inactive” each time. The Potency entry in [10], in test [8] and in test [9] was “inactive” throughout.
Regarding `COc1cc2c(cc1OC)-c1cc(=Nc3c(C)cc(C)cc3C)n(C)c(=O)n1CC2`, the Potency in test [1] was 26.6 µM (active); in [2] it was 1.33 µM (active); in [3], 29.8 µM (active); in test [5], 13.3 µM (active). In [8], the Potency entry is “inactive”.
Regarding `CC(=O)Oc1ccc2c(c1)CC[C@@H]1[C@@H]2CC[C@]2(C)[C@@H](O)CC[C@@H]12`, the Potency result in test [1], in test [2], in test [3], in test [4], in test [6] and in test [10] was “inactive” in each case. Moreover, the Potency entry in test [8] and in [9] was “inactive” in each case.
With `CN1CCN(c2c(F)cc3c(=O)c(C(=O)O)cn4c3c2OCN4C)CC1`, the Potency result in test [1], in test [2], in test [3], in test [4], in test [6] and in [7] was “inactive” throughout. Further, the Potency entry in test [10] is “inactive”.
For `CN(C(=O)C(Cl)Cl)c1ccc(OC(=O)c2ccco2)cc1`, the Potency entry in test [1], in [2], in test [3], in test [4], in test [6] and in test [10] was “inactive” in each case. In addition, the Potency entry in [8] and in [9] was “inactive” throughout.
Consider `Cc1oc(C)c(C(=O)Nc2ccccc2)c1C`, for which the Potency result in test [1], in test [3], in test [6], in test [8] and in test [9] was “inactive” in each case. The values for the Potency in test [2] and in test [5] were 24.3 µM (active) and 24.5 µM (active), respectively.
